# Assay outcomes: PubChem BioAssay, National Center for Advancing Translational Sciences (NCATS)
# NS1 inh: influenza NS1 inhibition | AID 2326 | Potency, µM (highest dose often 46.1 µM), without a hit: top-dose activity, positive = more growth | 270,000 compounds, 0.4% hits; calls by dose curve; further: potency means the concentration at half of the fitted maximal effect; actives are rising curves; nearly all actives have a fitted effect of over 50% in size
#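 Recovery from NS1-induced slow growth read by OD600 in budding yeast switched to galactose assay medium (pH 6.0, -URA) at 1:100 dilution. Compound 23 nl per well; the matching strain lacking NS1 serves as control.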
# Pf growth 96h: P. falciparum growth inhibition at 96 hour, primary screen for plastid delayed-death inhibitors; P. falciparum luciferase reporter growth, 96 h; Potency, µM (titrated, usually from 28.7 µM), for inactives: at the top dose activity change, negative = inhibition, most hits filed as inhibitors; 320,000 compounds, 6.9% hits; further: potency means the concentration at half of the fitted maximal effect; on the % scale 0 is the no-effect control and ±100 the full control effect
#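 Delayed-death screen, second-generation endpoint: infected erythrocytes, 2% hematocrit, 0.05% parasitemia final; 96 hours at 37 C, 5% CO2; luciferase detection reagent; luminescence decrease equals reduced growth.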
# Cycloheximide cs: affects cycloheximide protein synthesis inhibition readout, counter-screen; 300,000 compounds, 12% hits; max response, %; cell reporter, cycloheximide protein synthesis inhibition counterscreen; in the data active means max response mostly above about 13%, no sharp cut-off; inactive means mostly below about 14%; further: read at 38.3 µM for the half of the compounds with a filed dose; 0% is about no effect
# Shiga toxin inh: inhibitors of Shiga toxin in Vero cells. Vero cells, Shiga toxin protein synthesis inhibition reporter. 290,000 compounds, 9.2% hits. inhibition, % at 38.7 µM; in the data active means inhibition mostly above about 28%, no sharp cut-off; inactive means mostly below about 43%; further: 0% is about no effect
# Pf growth 48h: inhibits P. falciparum growth in the first generation, 48 h | P. falciparum luciferase growth in erythrocytes, 48 h | Potency, µM (series often up to 28.7 µM), for inactives: top-dose activity change, negative = inhibition, usual class: inhibitors | 310,000 compounds, 5.9% hits; further: potency means the concentration at half of the fitted maximal effect; on the % scale 0 is the no-effect control and ±100 the full control effect
#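 First compound was added to culture medium, then infected red cells at 0.1% parasitemia and 2% hematocrit (final). After incubation at 37 C under 5% CO2, luciferase detection reagent was dispensed and light output recorded.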
# * = called active by the depositor; ? = inconclusive; / = not tested or not shown; [ ] = remark or other dose. Hits are enriched below; roughly 21% of the tested compounds scored in any of these assays. Unless noted, the call rests on the fitted dose curve; in most records, active means well fitted inhibition curve with a large enough effect; inconclusive means small, poorly fitted or top-dose-only effect, or another doubt; inactive means no such curve, though single readings can be large or run the other way.
SMILES,NS1 inh,Pf growth 96h,Cycloheximide cs,Shiga toxin inh,Pf growth 48h
COc1cccc(NC(=O)C2C3C=CC4(O3)C2C(=O)N(CCCN2CCCC(C)C2)C4C(=O)NC2CCCCC2C)c1 (centres undefined),-10%,10µM*,2,-5,-17%
O=C(CSc1nnc(CNC(=O)C23CC4CC(CC(C4)C2)C3)n1-c1ccccc1)Nc1ccc(F)cc1,9%,?,-4,-2,?
COc1cccc(NC(=O)Nc2cnccn2)c1,-6%,45%,20*,62,88%
CCO[C@H]1OC(C(=O)NC2CC2)=C[C@@H](C2CC2)[C@@H]1CCCO,2%,0%,1,-7,42%
Cc1cc(C)n2ncc(C(=O)NCc3cccnc3)c2n1,-3%,2.3µM*,11,11,11%
CCC(C)(C)n1nnnc1C(C(C)C)N(Cc1cccnc1)Cc1ccco1 (centres undefined),-1%,4%,-6,-5,?
Cc1ccc(NS(=O)(=O)c2cccc3nsnc23)cc1C,1%,4.1µM*,-1,-12,0%
Cc1ccc(NC(=O)CCC(=O)N2CCOc3ccccc32)c(Cl)c1,-7%,-29%,11*,17*,38%
NC(CCC(=O)N[C@@H](CS)C(=O)NCC(=O)O)C(=O)O (some centres undefined),/,3µM*,/,/,2.1µM*
CC(Sc1nc2cc(Cl)ccc2s1)C(=O)Nc1cccc(S(=O)(=O)N2CCOCC2)c1 (centres undefined),?,13µM*,-3,17,-22%
Cn1c(-c2ccc(Cl)nc2)nc2ccccc21,-4%,65%,15*,58*,20%
CCN(CC)CCN1C(=O)C(=O)/C(=C(/O)c2ccc(C)cc2)C1c1cccnc1 (centres undefined),-5%,64%,-2,4,120%
COc1ccc(C2N(c3cc(Cl)ccc3OC)C(=O)C3CCCN32)c(OC)c1 (centres undefined),-48%,0.93µM*,-8,10,/
Cc1ccc(C(C(=O)NC2CCCC2)N(C(=O)Cc2cccs2)c2ccc3c(c2)OCCO3)cc1 (centres undefined),0%,?,0,-3,3.3µM*
COc1cccc(C(=O)N2CCN(C(=O)C3CC3)CC2)c1,7%,12µM*,-6,19,10%
O=C1CCN(Cc2nnnn2CC2CCCO2)c2ccccc2N1 (centres undefined),7%,15µM*,-3,51,20%
CC(C)(C)c1ccc(Cn2c(=O)cnc3ccccc32)cc1,10%,?,38*,90*,?
CCN1CCN(c2ccc(S(=O)(=O)N3CCOCC3)cc2NC(=O)COc2ccc(F)cc2Cl)CC1,7%,4.7µM*,-1,-4,?
Cc1ccc2cc(NC(=O)Cc3ccccc3)ccc2n1,-6%,135%,53*,92*,263%
Cc1cc(NCCCn2ccnc2)n2nc(-c3ccc(F)cc3)cc2n1,0%,-4%[5.75 µM],20*,29*,4.1µM*
CCOc1ccccc1/C=N/NC(=O)c1nnn(-c2nonc2N)c1CN1CCCC1,-4%,33%,-1,0,-1%
COc1ccc(/C=N/NC(=O)c2ccccc2O)cc1CSc1ccccn1,-1%,-21%,9,82,-25%
CN(C)c1ccc(/C=C/c2nc3ccccc3s2)cc1,1%,?,-4,12,68%
CCOc1ccc(NC(=O)c2oc3ccccc3c2NC(=O)C(C)C)cc1,-6%,/,/,/,/
Cc1cccc(/C=N/NC(=O)Cn2nnnc2N)n1,-1%,21%,10,-8,20%
O/C(=C\Sc1nnc(Cc2ccccc2)o1)c1ccc(F)cc1,0%,19%,-2,-11,/
CC1=Nn2c(nc(-c3ccccc3)c2-c2ccccc2)NC(=O)C1Br (centres undefined),5%,32%,-1,3,/
O=c1[nH]c2ccccc2nc1-c1cccs1,-4%,61%,43*,120*,64%
